The record followed here is publication PMC5540273 (PLoS ONE, 2017).

Bounds are passed on as bounds.

Test [1] relates to T1, JNK3.
T1 construct: gene MAPK10

Test [2] concerns LIMK1.
The subject of test [3] is LYN.
The test system of test [4] is T2, LZK.
T2 construct: gene MAP3K13

Test [5] deals with MAK.
Test [6] concerns MAP4K2.
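Note: kd values determined as follow-up on hits from a single-replicate KINOMEscan panel screen.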

Consider `COC(=O)c1c(-c2ccccc2)c2cc(OC)ccc2c(=O)n1Cc1ccccc1`, for which the equilibrium dissociation constant (Kd) in test [1] was determined as 0.11 µM. For the molecule `COc1ccc(C2=C(Nc3cccc(C(=O)O)c3)C(=O)NC2=O)cc1` [SB-390765], the equilibrium dissociation constant (Kd) in test [2] was greater than 10 µM.

In turn, `Cn1ccc2ncnc(Oc3cccc(C(=O)Nc4ccccc4)c3)c21` yielded a dissociation constant Kd in test [2] greater than 10 µM. `O=c1cc(N2CCOCC2)nc2n(Cc3cccc(Cl)c3Cl)ccn12` [GSK2286295] gave a dissociation constant Kd in test [3] greater than 10 µM. In the case of `O=C(Nc1n[nH]c2cc(-c3cccc(F)c3F)ccc12)C1CC1` [SB-733894], in test [4], the equilibrium dissociation constant (Kd) was greater than 10 µM. `COc1cccc(-c2cc(-c3c[nH]nc3-c3ccccn3)ccn2)c1` [GW680338] displayed a Kd in test [5] greater than 10 µM.

`Cc1cc(-c2ccc3c(c2)CC[C@@H](N[C@@H](C)c2ccccc2)C3)cnc1N.Cl` [GW412617] registered a Kd in test [6] of 0.043 µM.

For orientation: Kd means the concentration at which binding is half-saturated.
